# Results: PubChem BioAssay (NCI)
# Compounds without any hit were thinned out: in the full panel of roughly 79,000, 15% have a hit. Values without a mark were called inactive. Active and inactive are the calls of the source. Rule as the data show it: active = growth inhibition above about 70%; inactive = the rest.
# Assays:
# [1] = NCI Yeast Anticancer Drug Screen. Data for the rad50 strain (AID 155);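 also: 0% = growth of vehicle-only cultures of the same strain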; conditions: S. cerevisiae rad50 strain growth inhibition, hits give high values
# Summary of the method: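 Growth of the mutant yeast was measured after compound exposure and referenced to vehicle-treated cultures.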
# [2] = NCI Yeast Anticancer Drug Screen. Data for the mec2-1 strain (AID 157); conditions: S. cerevisiae mec2-1 strain, hits give high values
# Summary of the method: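 Each compound was tested on mec2-1 yeast, a strain altered in DNA damage repair or cell cycle control. Growth inhibition is reported relative to vehicle.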
# [3] = NCI Yeast Anticancer Drug Screen. Data for the sgs1 mgt1 strain (AID 161);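 also: 0% = growth of cultures given vehicle only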; conditions: S. cerevisiae sgs1 mgt1 strain, hits give high values
# Summary of the method: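 Mutant yeast exposed to compound; growth scored against vehicle-only wells.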
# [4] = NCI Yeast Anticancer Drug Screen. Data for the cln2 rad14 strain (AID 165);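 also: 0% = growth equal to vehicle treated cultures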; conditions: S. cerevisiae cln2 rad14 strain, hits give high values
# Summary of the method: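 Test compounds were added to cln2 rad14 yeast cultures; inhibition of growth was then determined by comparison with vehicle treatment.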
# [5] = NCI Yeast Anticancer Drug Screen. Data for the bub3 strain (AID 167); conditions: S. cerevisiae bub3 mutant strain, hits give high values
# Summary of the method: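 Whole-cell yeast assay. The mutant strain was incubated with compounds, and growth inhibition was determined by comparison with vehicle-treated cells.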
# [6] = NCI Yeast Anticancer Drug Screen. Data for the mlh1 rad18 strain (AID 175); conditions: S. cerevisiae mlh1 rad18 strain growth inhibition, hits give high values
# Summary of the method: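 Inhibition values reflect reduced growth of mutant yeast versus vehicle-treated controls following compound exposure; the mutations affect DNA damage repair.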
# [7] = at 5.0 µM (retest, dose inferred, filed as 0.5)
# [8] = at 50.0 µM (retest, dose inferred, filed as 5.0)
Compound,"growth inhibition [1, 7] [%]","growth inhibition [1, 8]",growth inhibition ([1]; at 50.0 µM),"growth inhibition [2, 7] [%]","growth inhibition [2, 8]",growth inhibition ([2]; at 50.0 µM),"growth inhibition [3, 7] [%]","growth inhibition [3, 8]",growth inhibition ([3]; at 50.0 µM),"growth inhibition [4, 7] [%]","growth inhibition [4, 8]",growth inhibition ([4]; at 50.0 µM),"growth inhibition [5, 7] [%]","growth inhibition [5, 8]",growth inhibition ([5]; at 50.0 µM),"growth inhibition [6, 7] [%]","growth inhibition [6, 8]",growth inhibition ([6]; at 50.0 µM)
O=C(NO)C(=O)Nc1cc(Cl)ccc1Cl,7,57%,86.8% (active),-8,90% (active),73% (active),-3,89% (active),79.8% (active),2,94% (active),74.5% (active),-28,94% (active),85.9% (active),-2,94% (active),77.7% (active)
COc1ccc(N2C(=O)C(=O)N(c3ccccc3[N+](=O)[O-])C2=S)cc1,16,99% (active),86.3% (active),-10,96% (active),90% (active),7,98% (active),86.2% (active),16,94% (active),72.2% (active),7,98% (active),78.2% (active),3,98% (active),83.9% (active)
O=S(=O)(CC(Br)c1ccccc1)CC(Br)c1ccccc1 (stereo not given),-3,-1%,50.2%,19,41%,43%,-4,0%,80.9% (active),-3,6%,40%,4,42%,63.2%,-3,13%,46.6%
CCCCCN(CCC)CCCCCCCCCN1CCCc2cc(OC)ccc21,-8,-2%,97.3% (active),-6,-7%,97.7% (active),2,2%,62.9%,-7,-10%,97% (active),-4,-3%,91% (active),-5,-5%,98% (active)
COC1=Nc2ccccc2S(=O)(=O)C=C1,4,87% (active),98.2% (active),3,79% (active),98.5% (active),2,89% (active),99.2% (active),6,79% (active),95.8% (active),11,98% (active),98.7% (active),12,94% (active),98.3% (active)
